In PubChem BioAssay AID602432 (Southern Research Specialized Biocontainment Screening …, 2012):
Potency and affinity values are given separately. Records with an inconclusive call do not appear. Entries that show only a call come without a potency. Active and inactive are the calls of the source. The rule behind the calls is not given here.

Assay: HepG2 cell cytotoxicity, cytotoxicity control, set 6 (AID 602432)
Settings: series mostly up to 50 µM

With `COCCNC(=O)CSc1nc2ccccc2c(=O)[nH]1` as the compound, how does the outcome read?
The outcome was “inactive”.

Which outcome does the source give for `O=C(CSc1nc2ccccc2c(=O)[nH]1)NC1CCCCC1` here?
Its outcome is “inactive”.

With `CC(C)CCNC(=O)CSc1nc2c(c(=O)[nH]1)CCCC2` as the compound, how does the outcome read?
Its outcome is “inactive”.

With `O=C(CSc1nc2c(c(=O)[nH]1)CN(Cc1ccccc1)CC2)NC1CCCCC1` as the compound, how does the outcome read?
The outcome was “inactive”.

Which outcome does the source give for `O=C(CSc1nc2c(c(=O)[nH]1)CCCC2)NC1CCCCC1` here?
The outcome was “inactive”.

Which outcome does the source give for `O=C(c1ccc(CNc2c(N3CCCC3)c(=O)c2=O)cc1)N1CCN(c2ccccc2)CC1` here?
The outcome was “inactive”.

Which outcome does the source give for `O=C(c1ccc(CNc2c(N3CCOCC3)c(=O)c2=O)cc1)N1CCC(c2ccccc2)CC1` here?
The outcome was “inactive”.

For `CC(C)CCNC(=O)CSc1nc2c(c(=O)[nH]1)CCCCC2`, which outcome is on record?
The outcome was “inactive”.

Which outcome does the source give for `O=C(NCc1ccc(C(=O)N2CCN(c3ccccc3)CC2)cc1)NC1CCCCC1` here?
Its outcome is “inactive”.

Which outcome does the source give for `O=C(CSc1nc2c(c(=O)[nH]1)CCC2)NC1CCCCC1` here?
The outcome was “inactive”.

With `CC(C)CCNC(=O)CSc1nc2ccccc2c(=O)[nH]1` as the compound, how does the outcome read?
The outcome was “inactive”.

For `CC1CCCN(c2c(NCc3ccc(C(=O)N4CC=C(c5ccccc5)CC4)cc3)c(=O)c2=O)C1` (configuration not stated), which outcome is on record?
Its outcome is “inactive”.

For `O=C(c1ccc(CNc2c(N3CCCC3)c(=O)c2=O)cc1)N1CCC(c2ccccc2)CC1`, which outcome is on record?
The outcome was “inactive”.

With `O=C(CSc1nc2ccccc2c(=O)[nH]1)NC1CCOCC1` as the compound, how does the outcome read?
Its outcome is “inactive”.

With `O=C(c1ccc(CNc2c(N3CCOCC3)c(=O)c2=O)cc1)N1CCN(c2ccccc2)CC1` as the compound, how does the outcome read?
Its outcome is “inactive”.

With `COC(=O)C(Cc1ccccc1)NC(=O)CSc1nc2ccccc2c(=O)[nH]1` (configuration not stated) as the compound, how does the outcome read?
The outcome was “inactive”.

Which outcome does the source give for `COc1ccc(NC(=O)NCc2ccc(C(=O)N3CCC(c4ccccc4)CC3)cc2)cc1` here?
Its outcome is “inactive”.
